GRK2 aptamer HTS – inhibitors of human GRK2 displacing RNA aptamer; inhibition of aptamer binding, % at 10 µM; AID 488847; hit rate 0.59% among 330,000; bead flow cytometry, FAM-aptamer displacement from GRK2;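 active = inhibition of aptamer binding above 40%, roughly 3 SD of noise, on plates passing a quality check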;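 also: median bead fluorescence of bound FAM aptamer so fluorescent compounds give negative values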
Target sequence (P25098 whole entry, looked up): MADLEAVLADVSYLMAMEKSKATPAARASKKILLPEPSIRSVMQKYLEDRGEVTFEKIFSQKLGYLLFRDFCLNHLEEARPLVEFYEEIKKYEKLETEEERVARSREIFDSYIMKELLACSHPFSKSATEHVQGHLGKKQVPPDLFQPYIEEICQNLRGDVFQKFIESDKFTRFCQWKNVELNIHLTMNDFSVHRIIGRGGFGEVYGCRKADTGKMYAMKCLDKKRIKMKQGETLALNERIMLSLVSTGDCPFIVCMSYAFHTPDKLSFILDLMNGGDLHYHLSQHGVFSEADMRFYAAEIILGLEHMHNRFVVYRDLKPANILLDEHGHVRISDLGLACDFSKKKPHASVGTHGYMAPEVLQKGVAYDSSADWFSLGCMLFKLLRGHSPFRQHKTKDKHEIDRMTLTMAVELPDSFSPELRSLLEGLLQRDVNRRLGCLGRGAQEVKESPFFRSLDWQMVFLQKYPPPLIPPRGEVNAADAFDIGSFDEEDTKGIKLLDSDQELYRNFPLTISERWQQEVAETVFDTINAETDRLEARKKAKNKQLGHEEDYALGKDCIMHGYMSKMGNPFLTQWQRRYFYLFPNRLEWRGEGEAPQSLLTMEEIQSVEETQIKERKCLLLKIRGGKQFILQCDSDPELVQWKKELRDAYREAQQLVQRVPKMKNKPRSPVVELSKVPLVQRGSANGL
VLA-4 inh – inhibition in a human VLA-4 binding assay. P13612. VLA-4 expressing cells, ligand binding flow cytometry. inhibition, % (about 7 µM as worked out from the volumes in the protocol). hit rate 0.2% among 330,000. AID 2557; in the data active = inhibition above about 50%
A3G deaminase – blocks human APOBEC3G single-stranded DNA deamination. hit rate 0.28% among 330,000. inhibition, % at 20 µM. recombinant A3G, ssDNA deamination FAM/TAMRA fluorescence. Q9HC16;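 active = inhibition of at least 40% at 20 µM, with no more than 30% in the related APOBEC3A deaminase screen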;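 also: plate controls were DMSO wells with A3G for no effect and wells lacking A3G enzyme for full effect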
APOBEC3A inh – blocks human APOBEC3A ssDNA deamination; recombinant A3A, FAM/TAMRA ssDNA deamination fluorescence; inhibition, % at 20 µM; hit rate 0.41% among 330,000;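 active = at least 40% inhibition at 20 µM here, with at most 30% in a related deaminase screen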;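 also: plate controls were A3A with DMSO for no effect and wells lacking A3A enzyme for full effect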
GRK2 inh confirm – confirmation of human GRK2 inhibitors displacing RNA aptamer; shares compounds with GRK2 aptamer HTS; aptamer displacement, % at 10 µM; bead-bound GRK2, FAM-aptamer displacement, flow cytometry; hit rate 4% among 2,000;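 active = aptamer displacement above 40%, near three times the noise of non-fluorescent compounds, on plates passing quality checks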;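 also: negative values mostly reflect intrinsic compound fluorescence rather than true enhancement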
FAM quench CP1 – counter-screen for GRK2 aptamer inhibitors: fluorescent aptamer quenchers | shares compounds with GRK2 aptamer HTS | Carboxyfluorescein RNA aptamer on beads, flow cytometry quenching; active compounds read low | fluorescence response (% of DMSO), % at 10 µM | 2,000 tested, under 10 active | AID 504580;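 active = compounds that quench the bead-bound fluorescent RNA probe, cutting fluorescence to under half of the solvent control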;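 also: counterscreen run without GRK2 so only probe quenching by compound is measured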
GRK2 confirm 2 – confirmation of human GRK2 inhibitors binding RNA aptamer site. shares compounds with GRK2 aptamer HTS. bead-bound GRK2, FAM-aptamer displacement, flow cytometry. inhibition of aptamer binding, % at 10 µM. 360 tested, under 10 active. AID 504782;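 active = inhibition of aptamer binding above 40%, about triple the noise seen with nonglowing compounds, on plates passing quality control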;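 also: negative values mostly come from compounds that fluoresce themselves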
FAM quench SP – aptamer fluorescence quenching in GRK2 counter-screen; shares compounds with GRK2 aptamer HTS; carboxyfluorescein RNA aptamer beads, flow cytometry quenching; active compounds read low; fluorescence response vs DMSO, % at 10 µM; 360 tested, under 10 active;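 active = response vs DMSO under 50%, meaning signal dropped by over half, treated as fluorescence quencher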;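 also: labelled aptamer on streptavidin beads without GRK2 as a quench counter-screen; 100% = bead fluorescence of DMSO wells and lower means quenching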
* = called active by the depositor; x = no result given. Only some compounds are listed: those with a hit (about 1.4% of all), similar ones and a draw of the others.

SMILES	GRK2 aptamer HTS	VLA-4 inh	A3G deaminase	APOBEC3A inh	GRK2 inh confirm	FAM quench CP1	others
CCOC(=O)Cn1c2c(c(=N)c3c1CCC3)CCCC2	2	2	-6	-3	x	x
Cc1c(N2C(=O)CSC2=S)c(=O)n(-c2ccccc2)n1C	3	2	-10	-5	x	x
O=C(CSc1nnc(-c2ccco2)o1)Nc1cccc([N+](=O)[O-])c1	0	-9	10	4	x	x
COc1cccc(OC)c1C(=O)Nc1ccc2c(c1)OCCO2	0	-7	-2	2	x	x
CCOc1ccc(C(C)=O)cc1CN1C(=O)NC2(CCCCCC2)C1=O	83*	-19	-8	-4	-34	102
Nc1ccc(O)c2c1C(=O)c1ccccc1C2=O	41*	-42	76	94	1	93
Cc1cc(C)c(C(=O)c2ccc(C(=O)N3CCCCC3)cc2)c(C)c1	0	2	-4	0	x	x
Cc1cc(C(=O)N2CCc3ccccc32)c2cc(F)ccc2n1	76*	-11	1	1	2	102
Cc1oc(-c2ccc(Cl)cc2)nc1CN1CCCC(C(=O)NCc2ccco2)C1 (stereo not drawn)	3	13	2	0	-2	97
CC(C)C(NC(=O)c1ccccc1NC(=O)c1ccccc1)C(=O)NCCCn1ccnc1 (stereo not drawn)	0	-5	-10	2	x	x
COc1cccc(/C=N/NC(=O)C(=O)NCc2cccnc2)c1	0	-8	-3	-2	x	x
CCc1ccc(NC(=O)N(C2CCC(C)CC2)C2CCN(C(C)=O)CC2)cc1 (stereo not drawn)	57*	-7	-5	-4	3	93
O=C(COC(=O)C1CC1)Nc1ccc(Cl)cn1	53*	10	-5	4	4	96
Cc1cc(Cl)ccc1OCC(=O)OCC(=O)Nc1ccc(F)c([N+](=O)[O-])c1	0	9	x	x	x	x
COc1ccc(Cl)cc1C(=O)NNC(=S)NC(=O)c1cc(-c2ccccc2)nc2ccccc12	43*	-2	-4	-1	-2	109
Nc1nc2c(ccc3ccccc32)s1	0	-6	-4	-2	x	x	GRK2 confirm 2=-20;FAM quench SP=101
Cc1cc(C(C)(C)C)cc(S(=O)(=O)NCCO)c1C	99*	-14	1	2	-5	100
COc1ccccc1CN1CC(C(=O)NCCc2ccccc2Cl)CCC1=O (stereo not drawn)	76*	13	-4	3	2	96
O=C(NN1CCOCC1)c1ccc(Br)s1	69*	10	-3	0	0	102
O=C(NCc1ccco1)c1nc2nc(-c3cccs3)cc(C(F)(F)F)n2n1	42*	-13	20	23	2	99
CCOC(CNc1ncnc2sc(-c3ccccc3)cc12)OCC	48*	11	-6	-4	0	98
COc1ccccc1C(=O)Nc1ccc2c(c1)CCCN2C(=O)c1ccccc1	2	3	4	2	x	x
COc1ccc(C(=O)Nc2ccc(NC(=O)c3cccs3)cc2)cc1Cl	3	2	-5	-2	x	x
COc1ccccc1NC(=O)Cc1csc(NC(=S)Nc2ccccc2)n1	58*	3	-2	0	2	99
Cn1c(=O)oc2cc(S(=O)(=O)NCc3cccnc3)ccc21	0	-7	-3	-2	x	x
O=C(c1cccc(NC2=NC3CS(=O)(=O)CC3S2)c1)N1CCN(c2ccc(F)cc2)CC1 (stereo not drawn)	0	-7	-11	-6	x	x
CCOC(=O)CSc1ccc2nnc(-c3ccccc3)n2n1	6	17	-15	-3	x	x
COc1cc(C(=O)NCc2nnc(SCC(=O)Nc3cc(C)on3)o2)cc(OC)c1OC	74*	-1	-5	1	0	103

Compound activity deposited in PubChem by several laboratories.
